We go through 74 molecules from publication PMC6919601, “Identification of Plasmodium dipeptidyl aminopeptidase allosteric inhibitors by high throughput screening” (PLoS ONE, 2019).

Hit rate of the full screen: of about 110,000 compounds, about 230 (0.21%) showed an effect of 50% or more. The sample as a whole holds a higher share of strong results than the screen did.
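Further: 30 min substrate incubation versus DMSO and 10 µM JCP410 controls.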

In this experiment the target is DPAP1 (Plasmodium falciparum, UniProt Q8IIJ9). Nature of the experiment: primary screen, percent inhibition; read by cleavage of a fluorogenic dipeptide substrate; higher = more effect of the substance. Also on record: species or system P. falciparum D10 trophozoite lysates; single well.
Sequence of DPAP1 (Q8IIJ9 whole entry, looked up): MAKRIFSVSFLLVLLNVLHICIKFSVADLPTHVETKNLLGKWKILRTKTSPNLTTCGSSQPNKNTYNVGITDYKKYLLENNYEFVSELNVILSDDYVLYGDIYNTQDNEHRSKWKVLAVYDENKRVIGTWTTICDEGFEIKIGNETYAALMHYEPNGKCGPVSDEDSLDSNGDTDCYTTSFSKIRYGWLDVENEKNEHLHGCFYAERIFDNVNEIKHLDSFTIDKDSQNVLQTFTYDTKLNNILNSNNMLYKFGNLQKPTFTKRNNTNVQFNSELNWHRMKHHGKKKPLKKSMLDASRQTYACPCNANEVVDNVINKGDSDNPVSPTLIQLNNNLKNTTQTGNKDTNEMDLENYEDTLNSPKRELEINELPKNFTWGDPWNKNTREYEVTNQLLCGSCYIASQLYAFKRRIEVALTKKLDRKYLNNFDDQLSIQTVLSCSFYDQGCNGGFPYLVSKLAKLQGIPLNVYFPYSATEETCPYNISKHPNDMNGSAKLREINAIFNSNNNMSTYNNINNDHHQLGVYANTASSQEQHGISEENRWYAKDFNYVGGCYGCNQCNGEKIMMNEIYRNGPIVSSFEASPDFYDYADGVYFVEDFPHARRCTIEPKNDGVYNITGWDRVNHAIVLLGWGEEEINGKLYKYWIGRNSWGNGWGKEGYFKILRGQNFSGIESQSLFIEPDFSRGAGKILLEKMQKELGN
Take `Cc1ccc(-c2cc(C(=O)N3CCN(C(=O)c4ccco4)CC3)[nH]n2)c(C)c1`: the “% Inhibition @ 10 uM” value worked out at 2.62%.

In the case of `CN(C)CC1CSCCC1(O)c1ccccc1` (centres unmarked), the “% Inhibition @ 10 uM” value worked out at 85.1%.

Take `COc1cc(C2CC(=O)N3CN(Cc4ccccc4)CSC3=C2C#N)cc(Br)c1O` (centres unmarked): the “% Inhibition @ 10 uM” value stood at 57%.

On to `CCOC(=O)c1noc2c1COc1ccccc1-2`, for which the “% Inhibition @ 10 uM” value was found to be -1.51%.

Regarding `Cc1ccc(C2CC(=O)N3CN(CCC(C)C)CSC3=C2C#N)cc1` (centres unmarked), the “% Inhibition @ 10 uM” value worked out at 43.8%.

`Cc1ccc(C2C(C#N)=C(N)SC(N)=C2C#N)s1`: the “% Inhibition @ 10 uM” value is on record as 55.8%.

As for `COc1cc(NS(=O)(=O)c2ccc(N3C(=O)c4ccccc4C3=O)cc2)nc(OC)n1`, the “% Inhibition @ 10 uM” value is reported as -1.96%.

`Cc1nsc2ccc(Cl)cc12`: the “% Inhibition @ 10 uM” value is listed as 55%.

For the molecule `CC(C)CC(=O)Nc1ccc(-c2nc3cc(Cl)ccc3o2)cc1`, the “% Inhibition @ 10 uM” value is on record as -1.57%.

`CN(Cc1ccco1)C(CNS(=O)(=O)c1ccccc1)c1ccccc1` (centres unmarked): the “% Inhibition @ 10 uM” value is recorded as -0.671%.

In the case of `Nc1ccc(NC2=C(N3CCCCC3)C(=O)c3ccccc3C2=O)cc1`, the “% Inhibition @ 10 uM” value is reported as 53.5%.

For the molecule `CC1(C)Cc2c(c(N3CCOCC3)nc3sc(C(=O)N4CCCCC4)c(N)c23)CO1`, the “% Inhibition @ 10 uM” value stood at 3.93%.

As to `Cc1nc(O)nc(O)c1S(=O)(=O)N1CCN(CCOc2ccc(Cl)cc2)CC1`, the “% Inhibition @ 10 uM” value was determined as -1.38%.

Regarding `COCCNC(=O)c1noc2c1COc1ccccc1-2`, the “% Inhibition @ 10 uM” value is 60%.

For `CCCCSc1nnc2c(n1)[nH]c1ccccc12`, the “% Inhibition @ 10 uM” value is on record as 2.86%.

With `COc1ccccc1-c1nnc2sc(/C=C/c3ccccc3)nn12`, the “% Inhibition @ 10 uM” value stood at 6.01%.

`COc1ccc(CN2CSC3=C(C#N)C(c4ccc(C)cc4)CC(=O)N3C2)cc1` (centres unmarked): the “% Inhibition @ 10 uM” value turned out to be 43.8%.

On to `CCc1cccc(C)c1NC(=O)c1cc(OC)cc(OC)c1`, for which the “% Inhibition @ 10 uM” value is 15.2%.

Take `O=C(Nc1ccccc1)c1nc2ccccc2s1`: the “% Inhibition @ 10 uM” value was found to be 5.39%.

In the case of `COCCN(Cc1ccco1)C(=O)c1cc2c(Cl)nc3ccccc3c2s1`, the “% Inhibition @ 10 uM” value was determined as 3.88%.

As for `N#Cc1c(C(F)(F)F)cc(-c2cccs2)nc1S`, the “% Inhibition @ 10 uM” value was 88.5%.

Regarding `COc1cccc(C2=NS(=O)(=O)N(C)C(C(=O)N3CCCC3)=C2)c1`, the “% Inhibition @ 10 uM” value stood at 3.92%.

As to `CC1(C)CC2=NCC(=O)NC2=C(O)C1`, the “% Inhibition @ 10 uM” value was 59.8%.

For `CN1CCN(C(=O)c2ccc(Cn3c(SCc4ccccc4F)nc4ccncc43)cc2)CC1`, the “% Inhibition @ 10 uM” value is -1.92%.

With `CCOC(=O)/C=C(\C)N1N=C2c3cc(OC)ccc3CCC2C1c1ccc(OC)cc1` (centres unmarked), the “% Inhibition @ 10 uM” value amounted to -4.49%.

As to `Cc1nn(-c2ccccc2)c2sc(C(N)=O)cc12`, the “% Inhibition @ 10 uM” value was found to be 6.83%.

Turning to `Cc1sc2[nH]c(=S)n(-c3ccccc3)c(=O)c2c1C`, the “% Inhibition @ 10 uM” value amounted to 72.2%.

With `Cn1c2ccccc2c2nc3cc4ccccc4cc3nc21`, the “% Inhibition @ 10 uM” value is -2.54%.

As for `CC(C)C[C@H](NC(=O)c1cc2cc(OCCN3CCOCC3)ccc2o1)C(=O)NC1COCC1=O` (some centres unmarked), the “% Inhibition @ 10 uM” value is listed as -8.26%.

Consider `N#CC1=C2SCN(Cc3ccccc3)CN2C(=O)CC1c1cccc2ccccc12` (centres unmarked), for which the “% Inhibition @ 10 uM” value is recorded as 51.5%.

Regarding `Cn1c(=O)c2c(nc(CN3CCc4ccccc4C3)n2Cc2ccccc2)n(C)c1=O`, the “% Inhibition @ 10 uM” value was -0.499%.

Take `Cc1nc2scc(C)n2c(=O)c1S(=O)(=O)N1CCc2ccccc2C1`: the “% Inhibition @ 10 uM” value is recorded as -0.984%.

Take `C#CCN1C(=O)C(O)(CC(=O)c2ccc3ccccc3c2)c2ccccc21` (centres unmarked): the “% Inhibition @ 10 uM” value is reported as -20.7%.

For the molecule `CCc1ccc(C2CC(=O)N3CN(Cc4ccco4)CSC3=C2C#N)cc1` (centres unmarked), the “% Inhibition @ 10 uM” value turned out to be 33.6%.

On to `NC(=O)c1c(NC(=O)C2CCC2)sc2c1CCCCC2`, for which the “% Inhibition @ 10 uM” value is listed as 7.35%.

In the case of `Cc1ccc2c(c1)c1c3n2CCN(Cc2ccccc2)C3CCC1` (centres unmarked), the “% Inhibition @ 10 uM” value worked out at 1.26%.

In the case of `Cn1c(C2=CC(C)(C)NC(C)(C)C2)ccc1C1=CC(C)(C)NC(C)(C)C1`, the “% Inhibition @ 10 uM” value is -5.9%.

`Cc1ccc2nc(C)n3c4ccccc4c(NC(=O)c4ccccc4)c3c2c1`: the “% Inhibition @ 10 uM” value is on record as -6.87%.

As to `CP(=O)(O)c1nc2ccccc2s1`, the “% Inhibition @ 10 uM” value is -2.44%.

Take `COc1ccc(S(=O)(=O)N2CCSC2c2ccccc2Cl)cc1` (centres unmarked): the “% Inhibition @ 10 uM” value turned out to be 68.6%.

Consider `CCc1c(O)n(-c2ccccc2)c(=S)[nH]c1=O`, for which the “% Inhibition @ 10 uM” value worked out at 0.526%.

Regarding `N#CC1=C(S)NC(=O)C(C#N)C12CCCCC2` (centres unmarked), the “% Inhibition @ 10 uM” value is 57.8%.

Regarding `Cc1sc(NC(=O)COc2ccc(Cl)cc2Cl)c(C#N)c1C`, the “% Inhibition @ 10 uM” value is 1.25%.

For the molecule `CN(C)c1ccc(NC(=O)C23CC4CC(C2)CC(n2cnc(Cl)n2)(C4)C3)cc1`, the “% Inhibition @ 10 uM” value is on record as -0.305%.

Take `COc1ccc(C2C3CCc4cc(OC)ccc4C3=NN2/C(C)=C/C(C)=O)cc1` (centres unmarked): the “% Inhibition @ 10 uM” value is given as 58.5%.

For the molecule `COc1cccc(C(=O)Nc2ccc(C(C)C)cc2)c1`, the “% Inhibition @ 10 uM” value is on record as -1.25%.

With `CCOC(=O)c1cc(C)n(CC2CCC(C(=O)Nc3cccc(C)n3)CC2)c1C` (centres unmarked), the “% Inhibition @ 10 uM” value is recorded as -0.943%.

As to `CCCOc1ccc(C2C3=C(O)CC(C)(C)CC3=NC(C)=C2C(=O)Nc2ccccc2OC)cc1` (centres unmarked), the “% Inhibition @ 10 uM” value amounted to -0.864%.

Regarding `CCOC(=O)c1c(C)nc(C)c(C(=O)OCC)c1-c1ccc(OC)cc1`, the “% Inhibition @ 10 uM” value is on record as -1.96%.

Consider `COCCN1C(=O)/C(=C/c2ccccc2)S/C1=N\c1ccccc1`, for which the “% Inhibition @ 10 uM” value is given as -4.21%.

With `N#CC1=C2SCN(C3CCCC3)CN2C(=O)CC1c1cccs1` (centres unmarked), the “% Inhibition @ 10 uM” value is 48.2%.

With `CC(C)n1c(NC2CCCCC2)nc2c1c(=O)[nH]c(=O)n2C`, the “% Inhibition @ 10 uM” value is -1.11%.

`O=C(NCc1ccc2c(c1)OCO2)c1cc(-c2ccccc2F)no1`: the “% Inhibition @ 10 uM” value worked out at -2.07%.

`CCSc1c(S)cnn(-c2ccccc2)c1=O`: the “% Inhibition @ 10 uM” value came out at 1.7%.

Turning to `CCOc1cc(-c2cc(-c3ccc(N)cc3)nc(N)c2C#N)ccc1O`, the “% Inhibition @ 10 uM” value was 3.26%.

For `N#CC1=C2SCC(O)(c3ccccc3)N2C(=O)CC1c1cccs1` (centres unmarked), the “% Inhibition @ 10 uM” value is -4.74%.

For `COC(=O)Nc1ccc(S(=O)(=O)N2CCN(c3ccccc3OC)CC2)cc1`, the “% Inhibition @ 10 uM” value was -5.13%.

Take `Cc1ccsc1C1C(C#N)=C(N)SC(N)=C1C#N`: the “% Inhibition @ 10 uM” value is on record as 27.5%.

For `Cc1ccc(Oc2cc(-n3nc(C)c(C(N)=O)c3N)ncn2)cc1`, the “% Inhibition @ 10 uM” value is listed as -0.795%.

For the molecule `Cc1ccccc1-n1cc(-c2ccc3c(c2)OCO3)nc1S`, the “% Inhibition @ 10 uM” value was 83.7%.

As for `CCOc1cc(C2CC(=O)N3CN(Cc4ccccc4)CSC3=C2C#N)ccc1O` (centres unmarked), the “% Inhibition @ 10 uM” value is on record as 19.8%.

Consider `COc1ccccc1/C=C/c1nn2c(C)nnc2s1`, for which the “% Inhibition @ 10 uM” value stood at 2.29%.

Consider `Cc1ccc(C2CC(=O)N3CN(Cc4cccnc4)CSC3=C2C#N)cc1` (centres unmarked), for which the “% Inhibition @ 10 uM” value is reported as 43.8%.

`Cc1ccc(C(C)C)c(Oc2nc3ccccn3c(=O)c2/C=C(\C#N)C(=O)NCc2ccccc2)c1`: the “% Inhibition @ 10 uM” value is -1.43%.

Turning to `O=C(NC1CCCCC1)C1CCCN(S(=O)(=O)N2CCCCC2)C1` (centres unmarked), the “% Inhibition @ 10 uM” value is -4.99%.

Regarding `CC(c1ccccc1)N1CSC2=C(C#N)C(c3cccs3)CC(=O)N2C1` (centres unmarked), the “% Inhibition @ 10 uM” value stood at 68%.

On to `COc1ccc(OC)c(C2C3=C(O)CCCC3=NC(C)=C2C(=O)Nc2ccccn2)c1` (centres unmarked), for which the “% Inhibition @ 10 uM” value is given as -8.82%.

Turning to `CCC(C)NC(=O)c1ccccc1NS(=O)(=O)c1ccc(NC(C)=O)cc1` (centres unmarked), the “% Inhibition @ 10 uM” value was -0.872%.

In the case of `CCS(=O)(=O)c1nc(S(=O)(=O)c2ccc(Cl)cc2)c(N2CCOCC2)s1`, the “% Inhibition @ 10 uM” value stood at -2.25%.

Regarding `COC(=O)c1cc(OC)c(S(=O)(=O)NCc2ccccc2)cc1OC`, the “% Inhibition @ 10 uM” value was -2.28%.

As to `CC(C)CCNC(=O)c1nnc(-c2ccccc2)o1`, the “% Inhibition @ 10 uM” value was determined as -3.34%.

As to `COc1ccc(C(=O)CCNC(C)C(=O)O)cc1` (centres unmarked), the “% Inhibition @ 10 uM” value is 5.85%.

`Cc1ccc(OCC(=O)Nc2ccccc2)c(C)c1`: the “% Inhibition @ 10 uM” value came out at 78%.

For the molecule `CCOc1ccc(OCC)c(C2C(C#N)=C(N)SC(N)=C2C#N)c1`, the “% Inhibition @ 10 uM” value came out at 23.2%.
